Shown are actives, neighbours in structure and some others; about 5.1% of the full set was active somewhere.
PNC assembly inh: High Content Assay for Compounds that inhibit the Assembly of the Perinucleolar Compartment; activity change (PNC), negative = inhibition, % at 10 µM; PC3M PTB-GFP, PNC prevalence imaging, 16 h; hits give low values; 140,000 compounds, 3.1% hits;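 active = readout at or below -70, meaning at least 70% loss of cells showing the perinucleolar compartment, a nuclear body marking cancer cells; inconclusive = readout between -30 and a set limit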
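Compounds are pinned in duplicate onto adhered PC3M cells stably expressing GFP-tagged PTB and incubated 16 h at 37 C. Cells are then fixed, nuclei stained with Hoechst, and PNC-positive cells counted.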
Tau fibril FP: qHTS for Inhibitors of Tau Fibril Formation, Fluorescence Polarization; Microtubule-associated protein tau (Homo sapiens), P10636; K18 P301L tau heparin fibrillization, Alexa594 FP, 6 h; Potency, µM (top dose mostly 57.7 µM), hits mostly inhibitors; 280,000 compounds, 0.39% hits; also: nearly all actives have a fitted effect of over 55% in size
Target sequence (P10636 561-689 P618L limits assumed): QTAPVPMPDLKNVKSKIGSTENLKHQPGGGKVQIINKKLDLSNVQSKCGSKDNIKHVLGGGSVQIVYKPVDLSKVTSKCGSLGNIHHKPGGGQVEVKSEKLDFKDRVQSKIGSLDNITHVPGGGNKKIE
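Human tau K18 […] P301L fragment, 15 uM unlabeled plus 0.24 uM Alexa 594-labeled tau (final), with compound and 20 uM heparin in 100 mM sodium acetate pH 7; 6 hr at 37 C, then Alexa 594 FP read.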
NPSR antagonist: qHTS Assay for Antagonists of the Neuropeptide S Receptor: cAMP Signal Transduction; 220,000 compounds, 1% hits; CHO-NPSR cells, cAMP TR-FRET, antagonist mode; Potency, µM (series often up to 38.3 µM), actives largely listed as inhibitors; also: nearly all actives have a fitted effect of over 50% in size
Target sequence (Q6W5P4 whole entry, looked up): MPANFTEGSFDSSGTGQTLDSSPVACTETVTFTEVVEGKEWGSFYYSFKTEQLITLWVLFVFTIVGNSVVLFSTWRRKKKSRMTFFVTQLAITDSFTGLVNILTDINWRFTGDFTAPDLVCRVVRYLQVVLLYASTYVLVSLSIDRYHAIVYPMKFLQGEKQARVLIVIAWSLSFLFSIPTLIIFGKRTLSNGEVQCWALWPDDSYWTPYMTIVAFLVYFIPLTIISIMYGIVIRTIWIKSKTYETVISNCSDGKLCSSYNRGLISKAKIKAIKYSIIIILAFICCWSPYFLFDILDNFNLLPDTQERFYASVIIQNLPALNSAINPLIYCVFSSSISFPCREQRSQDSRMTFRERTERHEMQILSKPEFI
JMJD2E inh: qHTS Assay for Inhibitors of Human Jumonji Domain Containing 2E (JMJD2E). Lysine-specific demethylase 4E (Homo sapiens), B2RXH2. JMJD2E catalytic domain, FDH-coupled NADH fluorescence (FDH is formaldehyde dehydrogenase). Potency, µM (doses to about 57.1 µM), most hits filed as inhibitors. 230,000 compounds, 1.6% hits. AID 2147, 2009; active = well fitted inhibition curve with a large enough effect, not every such curve was filed as active; inconclusive = small, poorly fitted or top-dose-only effect, or another doubt; inactive = no such curve, though single readings can be large or run the other way; also: nearly all actives have a fitted effect of over 50% in size
Tau fluor cs: Counterscreen qHTS for Inhibitors of Tau Fibril Formation, Fluorescence Polarization | tau K18 P301L Alexa594 fluorescence, heparin fibrillization | Potency, µM (highest dose often 57.7 µM) | 280,000 compounds, 0.93% hits | AID 1463, 2008; also: nearly all actives have a fitted effect of over 55% in size
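Human K18 P301L tau (15 uM unlabeled plus 0.24 uM Alexa 594-labeled, final) in 100 mM sodium acetate pH 7 was mixed with compound and 20 uM heparin and incubated 6 hr at 37 C.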
Tau ThT inhib: qHTS for Inhibitors of Tau Fibril Formation, Thioflavin T Binding | Microtubule-associated protein tau (Homo sapiens), P10636 | recombinant tau K18 P301L, heparin-induced fibrillization, ThT fluorescence | Potency, µM (top dose mostly 57.4 µM), most hits filed as inhibitors | 270,000 compounds, 2.1% hits; also: nearly all actives have a fitted effect of over 55% in size
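Fibril formation assay: tau K18 P301L at 15 uM with trace Alexa 594 label, heparin inducer 20 uM, pH 7 sodium acetate buffer, 37 C for 6 hr; endpoint ThT signal.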
Of the large screens only hits and unclear results are named; the others gave an inactive call; ! = not active in a repeat; [ ] = another dose, or the depositor's remark. Unless noted, calls follow the shape of the dose curve; as a rule, active = well fitted curve in the direction sought with a large enough effect; inconclusive = small, poorly fitted or top-dose-only effect, or another doubt; inactive = no such curve, though single readings can be large; an effect the other way counts as inactive or inconclusive.

Cc1ccc(C(=O)OCc2cc3ccccc3[nH]c2=O)cc1	none
O=C(COc1ncnc2ccc(Br)cc12)Nc1ccc(N2CCOCC2)cc1	none
Cc1ccc(-c2nc3ncccc3o2)cc1NC(=O)c1ccccc1Br	Tau fibril FP inconclusive, Tau ThT inhib inconclusive (no result: PNC assembly inh, NPSR antagonist, JMJD2E inh)
C=CCS/C(N)=N\N=C\c1c(O)ccc2ccccc12	NPSR antagonist inconclusive, JMJD2E inh inconclusive, Tau fluor cs 11.2µM[quencher], Tau ThT inhib inconclusive (no result: PNC assembly inh)
CCCCN(C)C(=O)C1CCC(=O)N(c2cc(OC)c(OC)c(OC)c2)C1c1ccc(OC)cc1 (centres undefined)	PNC assembly inh -100
COCCn1c(-c2ccccc2)nc2ccccc21	PNC assembly inh -113.4
C=CCn1c(SCC(=O)c2ccc(O)c(O)c2)nnc1-c1ccccc1OC	JMJD2E inh 10µM, Tau ThT inhib inconclusive
COc1ccc(C(=O)Nc2ccc(N(C)Cc3ccccc3)c(C(=O)O)c2)cc1	none (no result: PNC assembly inh, NPSR antagonist, JMJD2E inh)
Cc1nn(-c2ccccc2)c(N)c1N=Nc1ccc(Cl)cc1	PNC assembly inh -93, Tau fluor cs inconclusive, Tau ThT inhib 7.9µM
Brc1ccc(C2Nc3cccc4cccc(c34)N2)o1	Tau fibril FP inconclusive, JMJD2E inh 3.2µM, Tau fluor cs inconclusive, Tau ThT inhib inconclusive
Cc1c(C(=O)NCc2ccc3c(c2)OCO3)oc2ccc(S(=O)(=O)N3CCC(C)CC3)cc12	PNC assembly inh -100, JMJD2E inh inconclusive
C=CCn1c(CNc2ccc(C)cc2)nnc1SCC(=O)N/N=C/c1ccc(O)cc1O	Tau fibril FP inconclusive, JMJD2E inh 16µM, Tau fluor cs inconclusive, Tau ThT inhib inconclusive
COC(=O)c1cc2occc2n1Cc1ccc(F)cc1Cl	Tau ThT inhib inconclusive (no result: PNC assembly inh, NPSR antagonist, JMJD2E inh)
Cc1c(C(=O)NCc2ccc3c(c2)OCO3)oc2ccc(S(=O)(=O)N3CCCCCC3)cc12	PNC assembly inh inconclusive, JMJD2E inh inconclusive
CC1CCN(c2ccc(C(=O)Nc3ccc4c(c3)OCO4)cc2[N+](=O)[O-])CC1	Tau fluor cs inconclusive, Tau ThT inhib 3.98µM
COc1ccc(Cl)cc1NC(=O)C(C)N(C)Cc1cccc(Cl)c1Cl (centres undefined)	PNC assembly inh -101.1, Tau fibril FP inconclusive
CCn1c(CSc2nc3ccccc3s2)nnc1SCC(=O)c1ccc(O)c(O)c1	PNC assembly inh inconclusive, JMJD2E inh 14µM, Tau fluor cs inconclusive, Tau ThT inhib inconclusive
CC1CCCN(c2ccc(C(=O)Nc3nnc(C4CC4)s3)cc2[N+](=O)[O-])C1 (centres undefined)	PNC assembly inh inconclusive, Tau fibril FP inconclusive, Tau ThT inhib 3.98µM
Cc1cc2ccccc2n1CCNC(=O)COc1ccccc1	PNC assembly inh -103.4
O=C(CC1SC2=NCCN2C1=O)Nc1ccc(Br)cc1 (centres undefined)	PNC assembly inh inconclusive
COc1ccccc1CN1CC(C(=O)N2CCN(c3ccc(F)cc3)CC2)CC1=O (centres undefined)	PNC assembly inh -99
O=C(N=Nc1c(O)[nH]c2ccccc12)c1cccs1	Tau ThT inhib 10µM (no result: PNC assembly inh)
O=C(NCCc1ccccc1)c1ccc2c(c1)N(Cc1c(F)cccc1Cl)C(=O)CS2	Tau fibril FP inconclusive (no result: PNC assembly inh, NPSR antagonist, JMJD2E inh)
CC1(C)NC(=O)N(CCCCOc2cccc(C(F)(F)F)c2)C1=O	PNC assembly inh inconclusive
COc1ccc(NC(=O)c2ccc(NCC3CCCO3)c([N+](=O)[O-])c2)cc1 (centres undefined)	Tau ThT inhib 12.6µM (no result: PNC assembly inh)
O=C(O)Cc1cccc(OCCCN(Cc2cccc(C(F)(F)F)c2Cl)CC(c2ccccc2)c2ccccc2)c1	Tau fibril FP inconclusive, Tau ThT inhib inconclusive (no result: PNC assembly inh, NPSR antagonist, JMJD2E inh)
CN1CCN(C(=O)c2ccc3c(c2)N(Cc2ccc(C(F)(F)F)cc2)C(=O)c2ccccc2S3)CC1	none (no result: PNC assembly inh, NPSR antagonist, JMJD2E inh)
COc1ccc(OC)c(/C=C/c2nc3ccccc3c(=O)n2-c2ccc(F)c(Cl)c2)c1	none (no result: PNC assembly inh, NPSR antagonist, JMJD2E inh)
Cc1ccc(C(=O)NCCNc2ccc(Cl)cc2[N+](=O)[O-])o1	Tau ThT inhib 15.8µM
Cc1nsc2c1ccc1ccccc12	none (no result: PNC assembly inh)
Cn1c(=O)n(C)c2cc(S(=O)(=O)N3CCOCC3)ccc21	none
CNC(=O)CSc1nnc(NC(=O)Nc2ccccc2)s1	none (no result: PNC assembly inh, NPSR antagonist, JMJD2E inh)
COc1cc(/C=C2/CCc3ccccc3C2=O)cc(OC)c1OC	Tau ThT inhib inconclusive
CCC(=NCCc1c(C)[nH]c2ccc(C)cc12)C1=C(O)CC(c2ccccc2)CC1=O (centres undefined)	PNC assembly inh -116, Tau fibril FP inconclusive, Tau fluor cs inconclusive, Tau ThT inhib inconclusive
COC(=O)C(NC(=O)c1ccco1)(Nc1cc(C)ccn1)C(F)(F)F (centres undefined)	PNC assembly inh -100
CCOC(=O)N1CCN(c2ncnc3c2[nH]c2ccc(OC)cc23)CC1	JMJD2E inh inconclusive, Tau ThT inhib 8.91µM
CC(=O)Nc1sc2c(c1C(c1ccc(Cl)cc1)N1CCOCC1)CCCC2 (centres undefined)	PNC assembly inh -106, NPSR antagonist inconclusive, Tau ThT inhib inconclusive
Cn1nnnc1SCCCNCc1cc(Cl)ccc1OCc1ccc(F)cc1	none (no result: PNC assembly inh, NPSR antagonist, JMJD2E inh)
Cc1ccc2[nH]c(CSc3nnc(NC(=O)c4ccccc4C)s3)cc(=O)c2c1	none (no result: PNC assembly inh, NPSR antagonist, JMJD2E inh)
CCOC(=O)c1nnn(-c2nonc2NC(C)=O)c1C	PNC assembly inh inconclusive
CCOC(=O)c1ccc(NC(=O)CCc2c(C)nc3c(c(C)nn3C)c2C)cc1	Tau ThT inhib inconclusive (no result: PNC assembly inh, NPSR antagonist, JMJD2E inh)
COC(=O)CCCC1=CC2=C(c3ccccc3)C(=O)C(C)(OC(=O)C3CCCC3)C(=O)C2=CN1CC1CC1 (centres undefined)	JMJD2E inh 11.2µM!, Tau ThT inhib inconclusive (no result: PNC assembly inh)
COc1ccc(N2CCN(c3c4c(nc5nncn35)CCC4)CC2)cc1	Tau ThT inhib inconclusive (no result: PNC assembly inh, NPSR antagonist, JMJD2E inh)
CCOc1c(OC(C)=O)ccc(/C=C/c2ccc3cccc(OC)c3n2)c1[N+](=O)[O-]	Tau fibril FP inconclusive, Tau fluor cs inconclusive, Tau ThT inhib 5.6µM
CCn1c(-c2csc3ccccc23)n[nH]c1=S	PNC assembly inh inconclusive
COc1ccc(-n2nnnc2SCC(=O)Nc2ccccc2N2CCOCC2)cc1OC	Tau ThT inhib 10µM (no result: PNC assembly inh)
O=C(Nc1nnc(COc2ccc(Cl)cc2)s1)c1ccco1	Tau fibril FP inconclusive, JMJD2E inh inconclusive, Tau ThT inhib 32µM (no result: PNC assembly inh)
O=C(COc1ccc(Cl)cc1)NCc1nnc2c3ccccc3c(-c3ccccc3)nn12	PNC assembly inh -108.5, Tau ThT inhib inconclusive
